Data published in the supplement of paper PMC6555819.

Legend:
Experiment in all cases: PBM binding z-score (relative to random genomic background probes); higher = stronger binding; sequences stand for … in GC…GCGATTGACAGCGTAGAATGAAGG
[1] = system: FXR:RXRa (NR concentration 270 nM, RXRa partner concentration 90 nM)
How it was run: (§1)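 Probes were double-stranded and carried 34-nt variable regions with direct-repeat seeds, single-nucleotide variants, half-site ablations and random human genomic background sequences, printed on custom Agilent 4×180K protein-binding microarrays. Arrays were incubated 1 h with ligand-free nuclear receptor dimers in PBS pH 7.4, 2% milk, 0.02% Triton X-100, 1 mM DTT, 0.2 mg/mL BSA and 0.4 mg/ml salmon testes DNA. Antibodies against each partner (one per run) detected binding, and scanned fluorescence was regression-normalized. Binding z-scores use the random background probes as reference.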

[2] = system: LXRa:RXRa (NR concentration 270 nM, RXRa partner concentration 90 nM)
How it was run: as §1

[3] = system: LXRa homodimer (NR concentration 270 nM)
How it was run: as §1

[4] = system: LXRb:RXRa (NR concentration 270 nM, RXRa partner concentration 90 nM)
How it was run: as §1

[5] = system: LXRb homodimer (NR concentration 270 nM)
How it was run: as §1

[6] = system: PPARa:RXRa (NR concentration 270 nM, RXRa partner concentration 90 nM)
How it was run: as §1

[7] = system: PPARg:RXRa (NR concentration 180 nM, RXRa partner concentration 90 nM)
How it was run: as §1

[8] = system: PPARg:RXRa 270nM:90nM, anti-RXR (NR concentration 270 nM, RXRa partner concentration 90 nM)
How it was run: as §1

[9] = system: PPARg:RXRa 30nM:10nM, anti-RXR (NR concentration 30 nM, RXRa partner concentration 10 nM)
How it was run: as §1

[10] = system: PPARg:RXRa 90nM:30nM, anti-RXR (NR concentration 90 nM, RXRa partner concentration 30 nM)
How it was run: as §1

Sequence | PBM binding z-score [1] | PBM binding z-score [2] | PBM binding z-score [3] | PBM binding z-score [4] | PBM binding z-score [5] | PBM binding z-score [6] | PBM binding z-score [7] | PBM binding z-score [8] | PBM binding z-score [9] | PBM binding z-score [10]
CGTCCAAGGTCAAGGTCAGGGAAAGAGACTCGAA | 7.19 | 5.97 | 1.22 | 4.87 | 0.963 | 6.11 | 6.41 | 7.28 | 3.93 | 5.91
CCTACTGGGCCATTCAGAGCTCATTGATCATATG | -0.592 | -0.786 | -0.476 | -0.728 | -0.785 | 0.169 | 0.223 | 0.0807 | -0.459 | -0.224
CAAACTTGGTCAAAGGTCAAAGTCGAGCCAACCA | 6.18 | 6.18 | 4.48 | 5.67 | 2.36 | 6.84 | 11.5 | 10 | 10.4 | 11.2
CGTCCAAGGTAATAGGAGGTCAGTGAAGACAGAT | 1.29 | 5.47 | 3.58 | 2.99 | -0.518 | 2.14 | 0.506 | 0.791 | -0.301 | 0.264
TAGCCTAGGTCATTCAGGGCCCAGTATAGAAAGC | 4.66 | 3.59 | 0.608 | 2.37 | 0.858 | 3.62 | 1.96 | 2.34 | 0.126 | 1.56
TGAATGAGGTTAGAGATCAGGGAACGTGGCGTCG | 0.893 | 0.556 | -0.223 | 0.296 | 0.27 | 2.47 | 2.82 | 4.06 | 2.73 | 4.07
CCTTACGGGTCAAGGGTATAGCACGGGTGGTACG | 5.14 | 3.24 | -0.107 | 2.59 | -0.218 | 5.12 | 5.03 | 5.23 | 2.3 | 4.37
CGTCCATGGTCAGAGAGGTCAGTGAATGCCGAGT | 1.59 | 1.68 | 0.897 | 1.84 | -0.375 | 2.51 | 0.301 | 0.981 | -0.535 | 0.219
AATACAGGGTCATCGTAGGCCAGAGTTCGCACAG | 7.34 | 6.57 | 3.73 | 4.63 | 1.44 | 5.93 | 7.18 | 6.46 | 2.9 | 5.18
TCTGCTAGGTCAACGATGGTCATCTAATCTGCTA | 3.5 | 3.34 | 0.105 | 2.03 | 0.0541 | 3.37 | 2.78 | 3.34 | 2.08 | 2.79
TGATATAGGTAAATGCTAGGTGAAAGTCCGATCT | 0.297 | 0.127 | 0.0779 | -0.0435 | -0.105 | 1.62 | 1.45 | 1.84 | 1.05 | 1.44
TCACATAGGTAATACAGGTGAAAGTCGGCATCTA | 0.672 | 0.976 | 0.424 | 0.83 | 0.142 | 1.66 | 1.04 | 2.47 | 3.63 | 3.03
GCTATTCGTTGAAAGGGCAACCGAATGATTCTCG | 0.141 | 0.488 | 0.342 | 0.644 | -0.0285 | 1.61 | 1.23 | 2.56 | 0.831 | 2.16
CGTCAAAGTTCAACTAAGGGAACGTAAAGCACGC | 6.99 | 6.08 | 3.68 | 3.74 | 1.85 | 4.93 | 4.78 | 5.73 | 1.94 | 4.2
TCTGCTAGGTCAACGATGGCCAGCTAATCTGCTA | 3.09 | 2.21 | -0.626 | 1.34 | -0.287 | 3 | 2.34 | 2.77 | 1.8 | 2.37
AATACAGGGTCACTAGGCAAGAGTAGGTACGAAT | 6.39 | 4.96 | 0.866 | 3.82 | 1.1 | 5.59 | 7.09 | 5.74 | 3.03 | 4.6
CAAACTGGGTCACAGAGGTCAAAGTCCGTGCGTA | 6.46 | 6.47 | 6.04 | 5.99 | 1.68 | 6.5 | 9.86 | 7.93 | 6.54 | 8.19
TCGAGTAGGTTACCAATGCGGCATTCAGCTTTCT | 0.106 | 0.532 | -0.94 | 0.215 | -0.704 | 0.883 | 0.206 | 1.1 | 1.23 | 1.24
CAAACTAGGTCAAGGTCAGAGTCGGTTTGTGCCA | 5.93 | 4.35 | 1.98 | 3.26 | 0.405 | 5.7 | 9.05 | 7.77 | 6.36 | 8.17
CCTAGCAGGCCAATCTGGGTCACGCAAGGCTTGA | 1.04 | 1.43 | -0.342 | 0.849 | -1.08 | 3.34 | 3.18 | 3.08 | 0.775 | 2.35
TCTTGTAGATCAACAGGAGCTTAAGAAAGATCGA | -0.438 | -0.744 | -1.18 | -0.366 | -0.825 | 0.0739 | -0.318 | 0.847 | 2.14 | 1.43
CAAACTAGGACAAGAGGTCAAAGTCCGCTTCCCG | 4.96 | 5.72 | 5.89 | 4.83 | 1.83 | 5.48 | 5.75 | 6.56 | 4.76 | 6.29
TAGCCTAAGTCATTGGGCCAGTATAGTACGCATC | -0.205 | -0.421 | -0.659 | -0.39 | -0.339 | -0.181 | 0.256 | -0.24 | -0.281 | -0.391
GCTGCTAGGTCAGGCTGGTCAGCTAACGGGTACG | 0.826 | 0.306 | -0.725 | -0.222 | -1.11 | 1.3 | 0.457 | 0.956 | -0.364 | -0.0747

Sequence | PBM binding z-score [1] | PBM binding z-score [2] | PBM binding z-score [3] | PBM binding z-score [4] | PBM binding z-score [5] | PBM binding z-score [6] | PBM binding z-score [7] | PBM binding z-score [8] | PBM binding z-score [9] | PBM binding z-score [10]
CGTCGAAGGTCAGCAGGTCAGTGAAAGCGACGTG | 5.54 | 3.8 | 0.42 | 3.06 | -0.433 | 4.76 | 4.28 | 4.81 | 1.5 | 2.88
CAGCCTCGGTCAGGGCCAGTATAGGAGGAACGTT | -0.344 | -0.223 | -0.491 | -0.601 | -1.46 | -0.701 | -0.243 | -1.13 | -1.22 | -1.45
CTCGAAAGGTCGTGCTCAGGTGAGTATCCCAAAC | 4.79 | 3.79 | 0.264 | 3.34 | 0.35 | 4.61 | 2.17 | 3.89 | 0.803 | 2.2
AATATAGGGTCACTAGGCCAGAGTAGGTACGAAT | 6.26 | 5.13 | 0.894 | 4.07 | 0.704 | 5.67 | 8.45 | 6.68 | 3.94 | 5.68
TGTCAAAGTTCAAAGGTAACGTATGTATCCACAC | 7.33 | 6.48 | 4.88 | 4.63 | 1.63 | 5.67 | 8.6 | 7.61 | 5.63 | 7.23
TTACCAAGGTGAAGGGCGTTGATCCCTCTGTAGA | 0.622 | 0.629 | -0.192 | 0.495 | -0.575 | 1.47 | 0.846 | 2.19 | 0.835 | 1.69
GGATCGAGGGCATTCGAGTTGATAGCATGGCGAT | 0.788 | 1.56 | -0.155 | -0.0829 | -0.428 | 1.47 | 0.73 | 0.681 | -0.121 | 0.313
CCTCGGAGGACAGAAGGTCAGAGATGTCCGCTTT | 0.986 | 1.24 | 0.141 | 0.889 | -0.867 | 1.55 | 0.383 | 0.542 | -0.288 | 0.432
CTCGAAAGGTCGCGCTCAGGTGAGTATACCAAAC | 5.56 | 4.34 | 0.0163 | 3.5 | 0.0326 | 5.16 | 3.37 | 4.57 | 1.32 | 2.97
CGTCAAAGTTGAACTAAGGTAACGTAAAGCACGC | 2.71 | 3.29 | 3.88 | 1.57 | 0.134 | 2.26 | 1.45 | 2.65 | 0.653 | 2.03
TCTTGTAGACCAAGCAGGTTAAGAAAGCCTGAGT | 0.286 | 0.184 | -0.371 | -0.086 | -0.534 | 0.881 | -0.307 | 1.12 | 2.54 | 1.77
TCTATTAGCTGAAGGGCAACCGACGAGTCCGTTT | -0.0805 | 0.244 | -0.393 | 0.444 | -0.429 | 0.629 | 0.0411 | 1.66 | 2.6 | 2.2
TCTTATAGGTAATACAGGTGAAAGTCGGCATCTA | 1.18 | 1.45 | 0.636 | 1.17 | 0.858 | 2.06 | 1.26 | 2.8 | 3.97 | 3.16
TAGCCTAGGTCATTCAGGGGCCCGTATAGAAAGC | 4.76 | 3.93 | 0.791 | 2.54 | 0.963 | 3.52 | 1.99 | 2.34 | 0.359 | 1.44
ATATGTAGGTTATCGGGTCATTCACTTTGCGCAT | 3.3 | 3.17 | 2.13 | 3.23 | 1.51 | 5.02 | 7.09 | 6.26 | 3.66 | 5.87
TTACCAAGGTGAAAGTTCGTTGATGCACGCCTTG | 1.93 | 1.83 | 0.114 | 1.35 | -0.561 | 4.14 | 6.03 | 6.53 | 4.84 | 6.63
TCATATAGGTAATACAGGTTAAAGTCGGCATCTA | 1.72 | 2.72 | 2.2 | 1.82 | 0.603 | 2.28 | 1.93 | 2.74 | 4.37 | 3.53
CTACCAGGGTGAACAAGGTCGTTGATTACTATTC | 0.789 | 1.46 | 0.0612 | 1.76 | -0.454 | 2.41 | 0.951 | 1.28 | 0.0757 | 0.507
TGAATGAGGTTAAAGATAAGGGAACGTGGCGTCG | 2.65 | 2.28 | 0.104 | 1.5 | 0.393 | 3.54 | 2.88 | 3.98 | 1.97 | 3.5
AGTCAAAGTTCAGGACGAGGTAACATAAAGCACG | 4.23 | 4.01 | 1.38 | 2.25 | 0.512 | 3.45 | 4.84 | 4.91 | 2.27 | 4.16
CGGCAAAGTTCAAGGTAACGTAACAGAAAGCAGC | 6.25 | 5.26 | 1.74 | 3.16 | -0.0277 | 4.47 | 3.94 | 4.6 | 1.59 | 3.43
GATACAGGGTCAGCTAGAGGCCAGAGGATGGAAA | 4.5 | 3.02 | -0.423 | 2.39 | -0.64 | 4.54 | 3.7 | 3.5 | 1.02 | 2.16
CGTCCAAGGTCAGAGAGGTCAGTAAATGCCGAGT | 5.8 | 4.99 | 3.02 | 4.55 | 0.428 | 4.81 | 3.48 | 4.16 | 1.04 | 2.7
CCTCGGAGGACATCAGGAGGTCAGAGCTGCCAGA | 1.63 | 1.87 | 1.11 | 1.17 | -0.894 | 1.93 | 0.267 | 0.414 | -0.801 | -0.136
